Screens as filed in PubChem.
FMDV inh: foot and mouth disease virus antiviral activity; FMDV antiviral cell-based qHTS; Potency, µM (titrated, usually from 57.9 µM), most hits filed as inhibitors; hit rate 1.2% among 410,000; AID 1159524; calls by dose curve; tested in HEK293T cells; note: read-out not given here; nearly all actives have a fitted effect of over 45% in size
Sm TGR inh: S. mansoni TGR enzyme inhibition; purified TGR, DTNB reduction, TNB absorbance 405 nm; Potency, µM (series often up to 114 µM), usual class: inhibitors; Q962Y6; hit rate 3% among 360,000; note: nearly all actives have a fitted effect of over 60% in size
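Kinetic colorimetric format: TGR-catalysed, NADPH-driven DTNB reduction monitored via TNB absorbance. Enzyme dispensed at 20 nM; compound exposure 15 min at room temperature before reaction start.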
RE007 growth inh: less growth of the S. pombe RE007 Vpr strain | S. pombe RE007 Vpr strain, BacTiter-Glo ATP luminescence, 24 h | Potency, µM (titrated, usually from 92.2 µM), usual class: inhibitors | hit rate 0.21% among 360,000 | AID 651644; active = well fitted falling curve with a large enough effect; inconclusive = small, poorly fitted or top-dose-only effect; inactive = no such curve, though single readings can be large or run the other way; note: nearly all actives have a fitted effect of over 50% in size
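Fission yeast RE007 carrying one integrated HIV-1 vpr copy, seeded at OD 0.01 in PMG+AL medium with 23 nL pinned compound. Grown 24 h at 30 degrees; viability read by BacTiter-Glo luminescence after 5 min.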
MARV entry inh: blocks Marburg virus binding to or entry into cells; Marburg virus pseudotyped entry inhibition, cell reporter; hit rate 1.8% among 300,000; Potency, µM (titrated, usually from 37.8 µM), hits mostly inhibitors; calls by dose curve; tested in HEK293 cells
HCV inh: inhibitors of hepatitis C virus infection; hit rate 3.4% among 340,000; Huh7.5.1 HCVcc-Cre infection, luciferase reporter, 44 h; Potency, µM (series often up to 41.8 µM), hits mostly inhibitors
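After 44 h co-culture of compound, cells and HCVcc-Cre (~0.5 moi), substrate is added for 15 min at room temperature and luciferase measured over 15 sec. Cells were seeded at 1,000/well and pre-cultured 4 h.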
LASV entry inh: Lassa virus entry inhibition. Lassa virus pseudotype entry inhibition, cell reporter. Potency, µM (series often up to 37.9 µM), hits mostly inhibitors. hit rate 1.2% among 300,000. AID 540256; calls by dose curve; tested in HEK293 cells; note: nearly all actives have a fitted effect of over 50% in size
A number is an active result; – = inactive; ? = inconclusive; · = no result shown. Shown are actives, neighbours in structure and some others; about 7.2% of the full set was active somewhere. Unless noted, calls come from the whole dose curve; as a rule, active = well fitted curve in the direction sought with a large enough effect; inconclusive = small, poorly fitted or top-dose-only effect, or another doubt; inactive = no such curve, though single readings can be large; an effect the other way counts as inactive or inconclusive.

SMILES	FMDV inh	Sm TGR inh	RE007 growth inh	MARV entry inh	HCV inh	LASV entry inh
Cc1ccccc1C(=O)NC1CC2CCCC(C1)N2Cc1ccc(Cl)cc1 (centres undefined)	–	–	–	·	–	·
O=[N+]([O-])c1ccc(Cl)cc1N1CCCC1	–	·	–	–	–	–
Cc1cc(C)nc(SCc2ccc(C(=O)N/N=C/c3ccc(C(=O)O)cc3)cc2)n1	–	–	–	–	–	–
COc1ccc2nc(C)cc(SCC(=O)N/N=C/c3ccco3)c2c1	–	?	–	8.9µM	–	·
COC(=O)N[C@@H](C=Cc1ccccc1)[C@@H](C)[N+](=O)[O-]	·	·	·	–	·	·
CN(C(=O)c1ccccc1F)C(c1ccccc1)c1ccccc1	–	–	–	?	–	11.2µM
COc1ccc(NS(=O)(=O)c2ccc3oc(SCc4ccc(F)cc4)nc3c2)cc1	?	–	–	?	11µM	?
COc1ccc(CN(C)C(=O)c2cccc(S(=O)(=O)N3CCN(c4ccccc4)CC3)c2)c(OC)c1OC	?	–	–	?	8.91µM	?
CN(CCOc1ccc(Cl)cc1)C(=O)c1cccc(S(=O)(=O)N2CCN(Cc3ccccc3)CC2)c1	10µM	·	–	·	2.51µM	·
CCOc1ccc(NC(=O)[C@H]2O[C@@H]3OC(C)(C)O[C@@H]3[C@H]3OC(C)(C)O[C@H]32)cc1	–	–	·	–	·	–
Cc1ccc(NC(=O)Cn2cc(C(=O)c3ccco3)c3ccccc32)cc1	–	–	·	·	·	?
O=C(COc1ccc(Br)cc1)N1CCN(c2ccc([N+](=O)[O-])c(N3CCCCC3)c2)CC1	?	–	–	–	?	–
CC(C)Nc1nc(NC(C)C)nc(N(C#N)C(C)C(=O)N(C)C)n1 (centres undefined)	·	40µM	·	·	·	·
Cc1ccc(NC(=O)CSC2=C(C#N)C(c3ccco3)C3=C(CCCC3=O)N2)cc1 (centres undefined)	–	–	–	?	–	?
N#CCOc1nc(N2CCCC2)nc(N2CCCC2)n1	–	–	–	–	?	–
Clc1cccc(N2CCNCC2)c1Cl	–	–	–	?	–	–
COc1ccc2ccc(O)c(CN3CC=C(c4ccccc4)CC3)c2c1	–	8.9µM	–	·	–	·
CCCCOc1ccc(Cl)cc1CSc1n[nH]c(C)n1	?	–	–	0.21µM	–	–
Cc1ccc(N(CC(=O)Nc2cc(Cl)ccc2Oc2ccccc2)S(C)(=O)=O)c(C)c1	?	–	–	?	11µM	?
O=C(CN1C(=O)COc2ccc(S(=O)(=O)N3CCCCCC3)cc21)NCc1ccc(Cl)cc1	–	–	·	·	·	?
Cc1ccc(-n2ncc3c(N(C)C)ncnc32)cc1Cl	–	–	·	·	·	?
CSc1ccc(CN(C)C(=O)c2cccc(S(=O)(=O)N3CCN(Cc4ccccc4)CC3)c2)cc1	15.8µM	–	–	?	?	–
Cc1ccc(S(=O)(=O)/N=C2\C=C(Nc3cccc(C(=O)O)c3)C(=O)c3ccccc32)cc1	–	–	–	?	–	?
COc1ccccc1NC(=O)Nc1ccc(-n2ccc(C(F)(F)F)n2)cc1	–	–	–	?	5.6µM	?
COC(=O)c1ccc(CN=C(NS(=O)(=O)c2ccccc2)c2ccccc2)cc1	–	·	–	·	–	·
SMILES	FMDV inh	Sm TGR inh	RE007 growth inh	MARV entry inh	HCV inh	LASV entry inh
CC(=O)c1ccc(-c2ccc(C(=O)NCC(c3ccco3)N(C)C)o2)cc1 (centres undefined)	–	·	–	–	–	–
O=C(c1ccc2c3c(cccc13)CC2)C1CCCN(C(=O)c2ccc(=O)[nH]c2)C1 (centres undefined)	–	40µM	–	–	–	?
COc1nc(N2CCOCC2)nc(-n2cccc2)n1	–	–	–	?	0.891µM	–
COC1CCCCC1C1CCN(C(=O)c2cccs2)CC1 (centres undefined)	·	·	·	–	·	·
Cc1ncc(CO)c(/C=N/NC(=O)c2ccc(Br)cc2)c1O	·	–	·	–	–	?
CC(=O)OC1CC2C(C)(C)C(O)C=C[C@@]2(C)C2CC[C@@]3(C)C(c4ccoc4)OC(=O)C4OC43[C@]12C (some centres undefined)	–	·	·	·	·	·
CN(Cc1nc2ccccc2c(=O)[nH]1)C(=O)c1cccc(S(=O)(=O)N2CCc3ccccc32)c1	–	·	–	?	–	3.98µM
Cc1ccc(C(=O)OCc2cc(=O)n3nc(CC(C)C)sc3n2)cc1	–	–	·	·	·	–
COc1ccc(CN(C)CC(O)COC(c2ccc(OC)cc2)c2ccc(OC)cc2)cc1 (centres undefined)	–	–	–	?	?	?
CCC(C(=O)NCc1cccc(Br)c1)n1nc(C)c2c(C)n(-c3ccccc3)nc2c1=O (centres undefined)	?	–	·	·	·	–
Cn1cnc([N+](=O)[O-])c1S(=O)(=O)Oc1cccc2ccccc12	22µM	·	–	?	?	?
CCCN(C(=O)c1coc(=O)c2ccccc12)c1ccccc1C	–	–	·	?	·	?
O=C(/C=C/c1ccc(F)cc1)NCC1Cc2cccc(-c3ncccn3)c2O1 (centres undefined)	–	·	·	·	·	·
CC(=O)c1ccc(-n2c(CCC(=O)O)ccc2-c2ccc(Cl)cc2)cc1	–	–	–	·	–	·
Cc1cc2c(C(C)C)c(O)c(O)c(C=O)c2c(O)c1-c1c(C)cc2c(C(C)C)c(O)c(O)c(C=O)c2c1O	?	50µM	·	10µM	?	7.1µM
COc1ccccc1NC(=O)c1ccccc1C(=O)Nc1ccccc1OC	–	–	–	–	–	–
COc1ccc2c(-c3ccccc3)cc(SC(C)C(N)=O)nc2c1 (centres undefined)	–	–	–	?	11µM	–
CC1(C)CC(=O)C2=C(C1)NC(SCC(=O)Nc1ccccc1)=C(C#N)C2c1ccco1 (centres undefined)	–	–	–	14µM	–	?
COc1cc(SC)ccc1C(=O)Nc1ccc2c(c1)CCC2	–	–	–	?	10µM	–
COc1cc(SC)ccc1C(=O)Nc1ccc(Cl)cn1	10µM	–	–	1.12µM	–	?
Clc1nssc1=Nc1ccc(Br)cc1	?	–	?	–	?	–
CC(C)CCNC(=O)c1cc(S(=O)(=O)N2CCC3(CC2)OCCO3)ccc1F	–	·	–	·	·	·
CCOCCCNC(=O)c1cc(Sc2cccc(Cl)c2)nc2ccccc12	–	–	·	·	·	–
CCN1C(=O)[C@@H]2[C@H]3[C@H](O)[C@H](O)CC(=NO[C@@H]4O[C@H](COC(C)=O)[C@@H](OC(C)=O)[C@H](OC(C)=O)[C@@H]4OC(C)=O)[C@@H]3CC[C@H]2C1=O	·	·	·	–	·	·
Oc1c(C(c2ccccc2)N2CCN(Cc3ccccc3)CC2)sc2nc(-c3ccco3)nn12 (centres undefined)	–	–	·	·	·	–
COc1ccc(-c2nc3cnc(N(C)C)nc3n(CCc3ccccc3)c2=O)cc1	–	·	·	·	·	·
CCCOc1ccccc1N/C(=N/c1nc(C)cc(C)n1)NC(=O)Nc1ccc(Cl)cc1	–	–	–	0.71µM	?	?
COc1ccc(CNC(=O)[C@H](Cc2ccccc2)NC(=O)C2CCNCC2)cc1	–	32µM	–	?	–	?
Cn1c(=O)[nH]c(=O)c2[nH]c(CN3CCN(Cc4ccccc4)CC3)nc21	–	–	–	·	–	·
